# This is a sample that favours compounds with a hit; in the whole collection about 3.7% have one here.
# MazEF act: MazEF (E. coli) toxin RNase activation; FAM/BHQ RNA-DNA oligo cleavage fluorescence, 5 h; activation, % at 20 µM; 0.32% of 350,000 active; in the data active = activation above about 50%
# BoNT-A LC inh2: BoNT A light chain protease inhibition; inhibition, % at 10 µM; AID 588499; multiplex microsphere protease substrate cleavage, flow cytometry; 0.17% of 360,000 active; also: plate controls were buffer without enzyme for full effect and enzyme alone for no effect
# Anthrax LF inh2: blocks Bacillus anthracis lethal factor protease; AID 588501; multiplex microsphere protease cleavage assay, LF; P15917; 0.12% of 360,000 active; inhibition, % at 10 µM; also: plate controls were buffer without enzyme for full effect and enzyme alone for no effect
# Target sequence (P15917 whole entry, looked up): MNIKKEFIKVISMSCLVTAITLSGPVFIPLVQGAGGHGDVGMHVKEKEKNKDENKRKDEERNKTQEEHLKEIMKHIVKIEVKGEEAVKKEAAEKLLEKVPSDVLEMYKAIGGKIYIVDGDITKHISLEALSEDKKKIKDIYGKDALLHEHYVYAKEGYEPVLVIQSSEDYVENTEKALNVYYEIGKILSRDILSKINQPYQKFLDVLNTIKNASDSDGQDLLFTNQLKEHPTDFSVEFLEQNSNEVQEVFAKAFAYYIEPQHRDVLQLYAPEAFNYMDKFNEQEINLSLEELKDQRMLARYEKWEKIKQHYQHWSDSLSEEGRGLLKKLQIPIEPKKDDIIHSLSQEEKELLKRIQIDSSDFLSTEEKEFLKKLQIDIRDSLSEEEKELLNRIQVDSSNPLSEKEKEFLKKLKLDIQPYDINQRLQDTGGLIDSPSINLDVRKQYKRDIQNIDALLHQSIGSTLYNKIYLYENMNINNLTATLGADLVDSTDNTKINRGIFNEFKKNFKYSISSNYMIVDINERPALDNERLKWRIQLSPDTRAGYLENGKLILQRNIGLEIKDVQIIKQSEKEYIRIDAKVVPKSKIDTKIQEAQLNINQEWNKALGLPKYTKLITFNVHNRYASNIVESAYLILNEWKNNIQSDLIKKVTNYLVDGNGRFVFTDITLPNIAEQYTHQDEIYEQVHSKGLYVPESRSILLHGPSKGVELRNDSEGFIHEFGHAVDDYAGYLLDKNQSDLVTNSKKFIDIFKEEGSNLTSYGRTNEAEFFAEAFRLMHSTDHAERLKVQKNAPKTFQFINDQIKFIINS
# Bead autofluor: counter-screen for toxin protease inhibitors: compound fluorescence | fluorescence intensity (concentration not given with the values) | 3.1% of 360,000 active | compound autofluorescence counterscreen, microsphere flow cytometry; active compounds read high; in the data active = fluorescence intensity above about 16000; inconclusive = no clear call, values can overlap the other calls
# BoNT F protease: inhibitors of Botulinum neurotoxin F light chain protease | Multiplex microsphere protease cleavage assay, flow cytometry | 0.22% of 360,000 active | AID 588497 | inhibition, % at 10 µM; in the data active = inhibition above about 35%, passing the limit was not always enough; inconclusive = no clear call, values can overlap the other calls; also: plate controls were buffer without enzyme for full effect and enzyme alone for no effect
# * = called active by the depositor; ? = inconclusive; / = not tested or not shown; ! = not active in a repeat. Rule as the data show it, unless noted: active = inhibition above about 30%; inconclusive = no clear call, values can overlap the other calls; inactive = below that.
SMILES,MazEF act,BoNT-A LC inh2,Anthrax LF inh2,Bead autofluor,BoNT F protease
COc1cccc(CCNC(=O)c2cc(COc3c(F)cccc3F)on2)c1,-7.9,0.0,-0.9,4433,3.7
O=C(Cc1ccccc1)N1CCCC(c2nc(-c3cccs3)no2)C1 (stereo not given),-6.4,-3.7,-1.3,23522*,-6.7
O=C(CCC(=O)Nc1ccc(F)cc1)N/N=C/c1cccs1,8.2,-0.3,-0.9,6561,-9.4
O=C(O)C1CCCCC1C(=O)NCCCn1ccnc1 (stereo not given),5.5,-0.1,-2.8,11201,0.0
CNC(=O)CSc1nnc(-c2ccccc2F)n1CCc1ccccc1,11.0,0.4,-2.5,4555,3.9
CCCCOC(=O)n1c(SCC(=O)N(CC)CC)nc2ccccc21,0.0,-5.2,-12.3,24831*,-6.7
O=C(c1ccc2c(=O)n(Cc3ccccc3)c(=S)[nH]c2c1)N1CCOCC1,5.4,-1.7,0.9,6499,-2.1
Cc1ccccc1OCCN1C(=O)NC2(CCc3ccccc32)C1=O (stereo not given),-9.0,0.9,0.3,20031*,0.8
COc1cccc(NC(=O)COC(=O)c2ccc(S(=O)(=O)NCc3ccco3)cc2)c1,4.3,-3.1,-1.3,23475*,-8.7
CC(=O)Nc1cc2c(cc1C(=O)C(C)C)OCCO2,5.2,-0.6,-2.8,3774,4.7
Cc1ccc(S(=O)(=O)N2CCC(C(=O)N3CCC[C@H]3C(=O)NCc3ccccc3)CC2)cc1,-3.7,-4.8,-0.1,21009*,-5.6
CCOc1ccc(S(=O)(=O)N2CN(c3cccc(C(C)=O)c3)c3nc4ccccc4nc32)cc1,-3.1,-0.2,-1.4,2981,-7.0
CCCC(=O)Nc1nn(CCC)c2nc3ccccc3cc12,0.4,-1.3,-2.6,21458*,-4.4
CN(C)S(=O)(=O)c1cccc(NC(=S)Nc2cc(Cl)cc(Cl)c2)c1,-0.3,?,-0.8,23036*,-2.1
CCOC(=O)CNC(=O)c1ccccc1,-1.4,-0.1,1.1,2512,-0.1
Cn1ncc(Cl)c1C(=O)Nc1ccc(CN2CCCCC2)cc1,-0.9,3.1,-0.6,4823,2.4
CC1CCCCC1NC(=O)COC(=O)c1ccc(S(=O)(=O)NCc2ccco2)cc1 (stereo not given),5.4,4.1,-7.2,21167*,6.3
CCc1ccc(NC(=O)CSc2nnc(-c3ccccn3)n2C)cc1,5.0,1.0,-2.8,19708*,1.9
N#Cc1nc(-c2ccc(Cl)cc2)oc1NCc1ccco1,-1.5,-0.3,-6.8,3900,3.0
C#CCn1c(=NC(=O)c2sc3ccccc3c2Cl)sc2cc(S(N)(=O)=O)ccc21,63.5*,1.7,4.2,10485,-3.4
COC(=O)Cn1cc(C=C2C(=O)N(C)C(=O)N(C)C2=O)c2ccccc21,194.7*,/,/,/,/
O=C(c1cccc(S(=O)(=O)N2CCCC2)c1)N1CCN(c2ccccc2)CC1,0.9,-1.5,-0.8,21121*,-2.2
O=C(COc1ccc(F)cc1F)N1CCCCCCC1,-2.2,0.5,9.6,3613,-9.9
O=C(O)CSc1ncnc2sc3c(c12)CCCC3,2.7,0.5,0.2,4441,0.0
CC(C)C(=O)Nc1ccc(-c2nnc(-c3ccccc3)o2)cc1,0.2,2.5,-20.6,2842,-15.1
SMILES,MazEF act,BoNT-A LC inh2,Anthrax LF inh2,Bead autofluor,BoNT F protease
COc1ccc(N(CC(=O)NCc2ccco2)S(=O)(=O)c2ccc(OC)c(OC)c2)cc1,0.1,?,-2.6,22427*,5.0
CC(C)Cn1cc(C(=O)N2CCN(c3ccccn3)CC2)c2c3ccccc3n(C)c2c1=O,1.1,0.7,-0.1,16320*,3.6
Cc1ccc(NC(=O)c2ocnc2C)cc1Cl,7.3,-0.2,-0.6,7998,3.8
Cc1nnc(SCc2cccc(CSc3nnc(C)s3)c2)s1,2.9,0.3,1.6,3886,2.9
O=C(c1cc(-c2ccc(F)cc2)nc2ccccc12)N1CCN(C2CCS(=O)(=O)C2)CC1 (stereo not given),-3.6,0.4,-2.3,3506,-0.7
CCc1ccc(CNC(=O)C2CCCN(c3nnc(C)c4c(C)n(-c5ccccc5)nc34)C2)cc1 (stereo not given),11.6,0.2,4.0,20786*,29.8
COc1ccccc1CN1C[C@@H]2C[C@@H](c3ccc(C)cc3)N3CCC[C@@]23C1=O,-9.6,-1.4,-1.1,8339,0.7
CC(C)C(=O)Nc1cccc(NC(=S)NC(=O)c2ccc([N+](=O)[O-])cc2)c1,6.1,?,-1.2,22965*,-4.3
O=C(N1CCOCC1)n1nnc2ccccc21,3.2,-0.9,-0.2,22842*,-1.6
Cc1[nH]c2ccccc2c1/C=C(\C#N)S(=O)(=O)c1ccccc1,7.6,0.1,-2.1,20697*,-2.5
O=C(CSc1nnc(-c2ccccc2F)o1)NC(=O)Cc1ccccc1,-7.1,-10.0,-7.6,7188,-11.4
CCn1c(SCC(=O)Nc2nccs2)nnc1-c1cc2cccc(OC)c2o1,-0.1,-0.6,8.0,8503,5.2
Clc1cccc(CSc2nccn2-c2ccccc2)c1,-1.1,-0.8,-6.1,2069,13.3
O=C(O)CCCCCN1C(=O)C(O)=C(C(=O)/C=C/c2ccccc2)C1c1ccccc1[N+](=O)[O-] (stereo not given),-1.0,1.6,-6.7,4614,-5.1
CCN(CC)C(=O)c1ccc2c(=O)n(CCOC)c(=S)[nH]c2c1,6.7,?,-5.2,20993*,3.3
CC1CCC/C(=N\NS(=O)(=O)c2ccccc2)C1 (stereo not given),28.1,-0.2,-4.2,4702,-0.3
COc1ccccc1N1C(=O)CC(N2CCN(c3ccc(Cl)cc3)CC2)C1=O (stereo not given),0.2,1.5,28.3,3512,1.4
Cc1ccc(S(=O)(=O)c2c(N)n(/N=C/c3ccco3)c3nc4ccccc4nc23)cc1,5.4,-0.2,-3.9,20865*,-4.2
Cc1ccc(CNC(=O)c2ccc(N3CCCC3=O)cc2)cc1,5.4,0.5,2.9,11293,2.5
Clc1cccc(CSc2ncn(-c3ccccc3)n2)c1,-6.0,-0.9,0.4,16759*,-3.5
CCOC(=O)C1=C(C)NC(C)=C(C(=O)OCC)C1,-3.1,?,-3.5,18757*!,?
Cc1ccccc1CN1CCN(Cc2ccccc2C(F)(F)F)CC1,1.4,?,-6.1,20858*,2.4
O=C(Nc1ccc(Cl)c(C(F)(F)F)c1)[C@@H]1CC=C[C@@H]2CCN(C3CC3)C(=O)[C@@H]21,2.5,-0.1,1.0,3866,-3.6
COc1cc(CNc2ccc(C(=O)O)cc2)cc(Br)c1OCC(=O)NC(C)(C)C,-0.5,-0.7,-3.3,1996,-11.6
O=C1CCC2c3ccc4ccccc4c3CCN12 (stereo not given),2.9,-1.6,2.6,20473*,-4.2
COc1cccc(C(C(=O)NC2CCCCC2)N(C(=O)c2csnn2)C2CC2)c1 (stereo not given),0.0,0.6,-0.8,5207,3.2
O=C(CC(O)(c1ccccc1)C(F)(F)C(F)F)c1cccs1 (stereo not given),2.8,?,-1.0,20372*,-3.7
